The source of these data is the supplement of paper PMC6853941.

For one assay, the system named is MCF10A. In words: perturbation Mahalanobis distance of morphological profile vs DMSO controls (Mahalanobis distance (SD units)); higher = stronger morphological change, active = 7 or more. As to conditions: screen batch: Batch1_Mahalanobis_Distance; 72 h. How it is done: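 MCF10A cells were seeded onto drugs dispensed acoustically into 384-well plates, using one dose per drug chosen from its human peak plasma concentration, and incubated for 72 h at 37 °C. Cells were stained for DNA, tubulin and mitochondria and imaged; 78 CellProfiler features were extracted, plate-normalised and compared with DMSO wells.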
As to `NC(N)=NCC1COC2(CCCCC2)O1` (stereo not given) [Guanadrel] (140.7 µM), the “perturbation Mahalanobis distance” value was 2.66 (inactive).

With `NC(N)=NC(=O)c1nc(Cl)c(N)nc1N` [Amiloride] (1.1 µM), the “perturbation Mahalanobis distance” value was 5.52 (inactive).

For the molecule `CN(Cc1cnc2nc(N)nc(N)c2n1)c1ccc(C(=O)N[C@@H](CCC(=O)O)C(=O)O)cc1` [Methotrexate] (0.44 µM), the “perturbation Mahalanobis distance” value is 9.23 (active).

With `CN(CCOc1ccc(CC2SC(=O)NC2=O)cc1)c1ccccn1` (stereo not given) [Rosiglitazone] (4.2 µM), the “perturbation Mahalanobis distance” value was 2.03 (inactive).

As for `C[C@H]1O[C@H](O[C@H]2[C@H](O)[C@@H](O)[C@@H](O[C@H]3[C@H](O)[C@@H](O)C(O)O[C@@H]3CO)O[C@@H]2CO)[C@H](O)[C@@H](O)[C@@H]1N[C@H]1C=C(CO)[C@@H](O)[C@H](O)[C@H]1O` (stereo not given in full) [Acarbose] (2.2 µM), the “perturbation Mahalanobis distance” value is 2.5 (inactive).

With `C[C@@H]1CCC2[C@@H](C)[C@@H](O)O[C@@H]3OC4(C)CC[C@@H]1[C@@]23OO4` (stereo not given in full) [Dihydroartemisinin] (13.2 µM), the “perturbation Mahalanobis distance” value was 10.7 (active).

On to `CN1CCC(=C2c3ccccc3CCc3cccnc32)CC1` [Azatadine] (0.43 µM), for which the “perturbation Mahalanobis distance” value was 2.42 (inactive).

As for `C#C[C@]1(O)CC[C@H]2[C@@H]3CCC4=CC(=O)CC[C@@H]4[C@H]3CC[C@@]21CC` [Levonorgestrel] (0.24 µM), the “perturbation Mahalanobis distance” value is 3.22 (inactive).

As to `CCN(CC)C(=S)S` [Sodium Diethyldithiocarbamate Trihydrate] (10 µM), the “perturbation Mahalanobis distance” value is 3.67 (inactive).

Take `C[C@@H](NCCCc1cccc(C(F)(F)F)c1)c1cccc2ccccc12` [Cinacalcet] (0.4 µM): the “perturbation Mahalanobis distance” value was 2.7 (inactive).

As for `C[N+](C)(C)CCOC(N)=O` [Carbachol] (37 µM), the “perturbation Mahalanobis distance” value is 2.88 (inactive).

On to `CC(=O)c1ccc(S(=O)(=O)NC(=O)NC2CCCCC2)cc1` [Acetohexamide] (10 µM), for which the “perturbation Mahalanobis distance” value was 3.84 (inactive).

With `C=CC[C@@H]1/C=C(\C)C[C@H](C)C[C@H](OC)[C@H]2O[C@@](O)(C(=O)C(=O)N3CCCC[C@H]3C(=O)O[C@H](/C(C)=C/[C@@H]3CC[C@@H](O)[C@H](OC)C3)[C@H](C)[C@@H](O)CC1=O)[C@H](C)C[C@@H]2OC` [Tacrolimus] (0.09 µM), the “perturbation Mahalanobis distance” value was 2.64 (inactive).

Turning to `N=c1nc(N2CCCCC2)cc(N)n1O` [Minoxidil] (6 µM), the “perturbation Mahalanobis distance” value was 6.53 (inactive).

In the case of `COc1cc(C(=O)NS(=O)(=O)c2ccccc2C)ccc1Cc1cn(C)c2ccc(NC(=O)OC3CCCC3)cc12` [Zafirlukast] (0.26 µM), the “perturbation Mahalanobis distance” value was 2.19 (inactive).

Take `CN(C)CCCN1c2ccccc2CCc2ccccc21` [Imipramine] (6.2 µM): the “perturbation Mahalanobis distance” value was 6.2 (inactive).

On to `NS(=O)(=O)c1cc(Cl)c(Cl)c(S(N)(=O)=O)c1` [Dichlorphenamide] (214.8 µM), for which the “perturbation Mahalanobis distance” value was 2.6 (inactive).

Consider `COc1cc(N)c(Cl)cc1C(=O)NC1CCN(CCCOc2ccc(F)cc2)CC1OC` (stereo not given) [Cisapride] (0.85 µM), for which the “perturbation Mahalanobis distance” value was 3.31 (inactive).

Turning to `O=C(O)[C@H]1OC(Oc2ccc([C@@H]3[C@@H](CC[C@@H](O)c4ccc(F)cc4)C(=O)N3c3ccc(F)cc3)cc2)[C@H](O)[C@@H](O)[C@@H]1O` (stereo not given in full) [Ezetimibe Glucuronide] (47 µM), the “perturbation Mahalanobis distance” value was 2.38 (inactive).

As to `O=C1c2c(O)ccc(O)c2C(=O)c2c(NCCNCCO)ccc(NCCNCCO)c21` [Mitoxantrone] (3.4 µM), the “perturbation Mahalanobis distance” value was 9.47 (active).

Staying with this assay, now noted: screen batch: Batch2_Mahalanobis_Distance; 72 h.
Turning to `NC(N)=NCC1COC2(CCCCC2)O1` (stereo not given) [Guanadrel] (140.7 µM), the “perturbation Mahalanobis distance” value is 2.51 (inactive).

As for `NC(N)=NC(=O)c1nc(Cl)c(N)nc1N` [Amiloride] (1.1 µM), the “perturbation Mahalanobis distance” value is 3.78 (inactive).

As for `CN(Cc1cnc2nc(N)nc(N)c2n1)c1ccc(C(=O)N[C@@H](CCC(=O)O)C(=O)O)cc1` [Methotrexate] (0.44 µM), the “perturbation Mahalanobis distance” value was 17.5 (active).

On to `CN(CCOc1ccc(CC2SC(=O)NC2=O)cc1)c1ccccn1` (stereo not given) [Rosiglitazone] (4.2 µM), for which the “perturbation Mahalanobis distance” value was 3.13 (inactive).

Consider `C[C@H]1O[C@H](O[C@H]2[C@H](O)[C@@H](O)[C@@H](O[C@H]3[C@H](O)[C@@H](O)C(O)O[C@@H]3CO)O[C@@H]2CO)[C@H](O)[C@@H](O)[C@@H]1N[C@H]1C=C(CO)[C@@H](O)[C@H](O)[C@H]1O` (stereo not given in full) [Acarbose] (2.2 µM), for which the “perturbation Mahalanobis distance” value is 3.14 (inactive).

As to `C[C@@H]1CCC2[C@@H](C)[C@@H](O)O[C@@H]3OC4(C)CC[C@@H]1[C@@]23OO4` (stereo not given in full) [Dihydroartemisinin] (13.2 µM), the “perturbation Mahalanobis distance” value is 16.7 (active).

In the case of `CN1CCC(=C2c3ccccc3CCc3cccnc32)CC1` [Azatadine] (0.43 µM), the “perturbation Mahalanobis distance” value is 2.53 (inactive).

Regarding `C#C[C@]1(O)CC[C@H]2[C@@H]3CCC4=CC(=O)CC[C@@H]4[C@H]3CC[C@@]21CC` [Levonorgestrel] (0.24 µM), the “perturbation Mahalanobis distance” value was 2.71 (inactive).

`CCN(CC)C(=S)S` [Sodium Diethyldithiocarbamate Trihydrate] (10 µM): the “perturbation Mahalanobis distance” value is 3.24 (inactive).

`C[C@@H](NCCCc1cccc(C(F)(F)F)c1)c1cccc2ccccc12` [Cinacalcet] (0.4 µM): the “perturbation Mahalanobis distance” value is 2.58 (inactive).

Consider `C[N+](C)(C)CCOC(N)=O` [Carbachol] (37 µM), for which the “perturbation Mahalanobis distance” value was 2.82 (inactive).

For `CC(=O)c1ccc(S(=O)(=O)NC(=O)NC2CCCCC2)cc1` [Acetohexamide] (10 µM), the “perturbation Mahalanobis distance” value is 4.7 (inactive).

Regarding `C=CC[C@@H]1/C=C(\C)C[C@H](C)C[C@H](OC)[C@H]2O[C@@](O)(C(=O)C(=O)N3CCCC[C@H]3C(=O)O[C@H](/C(C)=C/[C@@H]3CC[C@@H](O)[C@H](OC)C3)[C@H](C)[C@@H](O)CC1=O)[C@H](C)C[C@@H]2OC` [Tacrolimus] (0.09 µM), the “perturbation Mahalanobis distance” value was 2.28 (inactive).

For `N=c1nc(N2CCCCC2)cc(N)n1O` [Minoxidil] (6 µM), the “perturbation Mahalanobis distance” value is 2.8 (inactive).

As for `COc1cc(C(=O)NS(=O)(=O)c2ccccc2C)ccc1Cc1cn(C)c2ccc(NC(=O)OC3CCCC3)cc12` [Zafirlukast] (0.26 µM), the “perturbation Mahalanobis distance” value was 1.99 (inactive).

In the case of `CN(C)CCCN1c2ccccc2CCc2ccccc21` [Imipramine] (6.2 µM), the “perturbation Mahalanobis distance” value is 4.52 (inactive).

On to `NS(=O)(=O)c1cc(Cl)c(Cl)c(S(N)(=O)=O)c1` [Dichlorphenamide] (214.8 µM), for which the “perturbation Mahalanobis distance” value was 4.41 (inactive).

Turning to `COc1cc(N)c(Cl)cc1C(=O)NC1CCN(CCCOc2ccc(F)cc2)CC1OC` (stereo not given) [Cisapride] (0.85 µM), the “perturbation Mahalanobis distance” value is 2.99 (inactive).

`O=C(O)[C@H]1OC(Oc2ccc([C@@H]3[C@@H](CC[C@@H](O)c4ccc(F)cc4)C(=O)N3c3ccc(F)cc3)cc2)[C@H](O)[C@@H](O)[C@@H]1O` (stereo not given in full) [Ezetimibe Glucuronide] (47 µM): the “perturbation Mahalanobis distance” value is 2.09 (inactive).

For the molecule `O=C1c2c(O)ccc(O)c2C(=O)c2c(NCCNCCO)ccc(NCCNCCO)c21` [Mitoxantrone] (3.4 µM), the “perturbation Mahalanobis distance” value is 16.4 (active).
